Only some compounds are listed: those with a hit (about 19% of all), similar ones and a draw of the others.
HT1080 IDH1KD tx = toxicity to HT-1080 IDH1 knockdown cells (counter line) | HT-1080 IDH1 knockdown viability, ATP luminescence, 48 h | 360,000 compounds, 2% hits | Potency, µM (doses to about 46.1 µM), without a hit: top-dose activity, negative = toxicity, most hits filed as cytotoxic | AID 686971;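 further: potency means the concentration at half of the fitted maximal effect; 0% = DMSO wells and -100% = cell-free medium wells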
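In this qHTS, HT-1080 cells depleted of IDH1 are exposed for 48 h at 37 °C to compound titrations. Toxicity is scored from CellTiter-Glo luminescence, with DMSO as full viability and medium alone as none.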
TDP1 cell CPT = DT40-hTDP1 cell growth loss with CPT. chicken DT40 Tdp1-/-;hTDP1 cells + 20 nM CPT, ATP luminescence, 48 h. Potency, µM (top dose mostly 46.2 µM), without a hit: top-dose activity change, negative = growth inhibition, most hits filed as inhibitors. 420,000 compounds, 12% hits. AID 686979; further: potency means the concentration at half of the fitted maximal effect; nearly all actives have a fitted effect of over 55% in size
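Cell growth measured by CellTiter-Glo luminescence after a minimum 48 h, 37 C compound exposure with 20 nM CPT in Tdp1-knockout DT40 cells stably expressing hTDP1, seeded 400/well; qHTS titration format.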
HT1080-NT tox = kills 2HG-producing HT-1080-NT fibrosarcoma cells; HT-1080-NT fibrosarcoma viability, CellTiter-Glo ATP luminescence, 48 h; AID 686970; Potency, µM (highest dose often 46.1 µM), for the others: at the top dose activity, negative = less viability, actives largely listed as cytotoxic; 360,000 compounds, 1.6% hits;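 further: NT is the 2HG producing partner of a matched IDH1 knockdown line; potency means the concentration at half of the fitted maximal effect; 0% = DMSO-treated cells and -100% = media-only wells without cells; nearly all actives have a fitted effect of over 55% in size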
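Fibrosarcoma NT cells, 750 per well in 5% FBS RPMI, were exposed to compound for 48 hours. Viability: CellTiter-Glo luminescence.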
TDP1 cell noCPT = qHTS for Inhibitors of human tyrosyl-DNA phosphodiesterase 1 (TDP1): qHTS in cells in absence of CPT; AID 686978, 2013; Potency, µM (highest dose often 46.2 µM), for inactives: top-dose activity change, negative = growth inhibition, usual class: inhibitors; DT40 Tdp1-/- hTDP1 cells, no CPT, ATP luminescence, 48 h; 420,000 compounds, 15% hits; further: potency means the concentration at half of the fitted maximal effect; nearly all actives have a fitted effect of over 55% in size
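Readout: luminescence from CellTiter-Glo after 30 min in the dark at RT. Cells: DT40 Tdp1-/- with stable hTDP1, 400/well. Exposure: compounds alone, ≥48 hr, 37 °C.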
IL-1B inflam inh = inflammasome signaling inhibition, IL-1 beta readout. activity change, % at 57.5 µM. 360,000 compounds, 4.7% hits. THP-1 LPS/ATP IL-1B secretion, AlphaLISA, 16 h; stronger effect = lower value. AID 743279; in the data active means activity change below about -50%; inconclusive means mostly about -30% to -49%
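THP-1 cells pretreated 1 hr with compounds (up to 57.5 uM final), then stimulated with LPS (250 ng/mL final) plus ATP (1.25 mM final); secreted IL-1B measured by AlphaLISA after 16 hr, decreased signal indicating inhibition.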
* hit, by the source's call; ? = inconclusive; / = not tested or not shown; [ ] = dose if it differs, or a comment. Unless noted, the call rests on the fitted dose curve; in most records, active means well fitted curve in the direction sought with a large enough effect; inconclusive means small, poorly fitted or top-dose-only effect, or another doubt; inactive means no such curve, though single readings can be large; an effect the other way counts as inactive or inconclusive. Unless noted, on the % scale 0 is the no-effect control and ±100 the full control effect.

SMILES	HT1080 IDH1KD tx	TDP1 cell CPT	HT1080-NT tox	TDP1 cell noCPT	IL-1B inflam inh
O=C(O)COc1cccc(NC(=O)c2ccccc2)c1	0%	-24%	-1%	-15%	-13
COc1ccc(S(=O)(=O)N2CCOCC2)cc1NC(=O)CCCSc1ccccc1	9%	-30%	8%	0%	0
CC(C)(C)CN1C(N)=NC[C@@H]1Cc1ccccc1	-6%	-2%	0%	-27%	-4
CCc1nc2c(OCc3ccc(OC)cc3)cccn2c1N(C)C(=O)c1ccco1	0%	-24%	6%	?	-8
S=C(NCCc1ccccc1)N1CCN(Cc2ccc(Cl)c(Cl)c2)CC1	-4%	18µM*	-17%	?	-16
CC1(C)Cc2cccc(OCC(=O)NCc3ccccc3F)c2O1	-1%	4%	15%	-1%	82
Cc1nc2ccccc2n1CC(O)COc1ccc(C(=O)O)cc1 (configuration not stated)	/	-18%	/	9%	/
O=C(c1ccccc1)c1nn(-c2ccccc2)c(=O)cc1C(F)(F)F	?	-6%	?	?	-88*
CCOC(=O)C1CCCN(c2c(Nc3cc(C)cc(C)c3)c(=O)c2=O)C1 (configuration not stated)	8%	-10%	14%	-26%	-12
CS(=O)(=O)c1ccc(C(=O)Nc2ccccc2N2CCOCC2)c(Cl)c1	10%	1%	4%	-15%	-7
CCOc1ccc(N2C(=O)CC(Sc3nc(-c4cccs4)cc(C(F)(F)F)c3C#N)C2=O)cc1 (configuration not stated)	-3%	?	-4%	?	-6
Cc1csc2nc(CCNS(=O)(=O)c3ccc4c(c3)OCCO4)cn12	8%	-9%	0%	-14%	-14
Cc1cc(C)cc(-n2ccnc2SCC(=O)O)c1	20%	-16%	15%	-17%	1
Cn1cc(CN2CCCC(C(=O)Nc3ccc(-c4cccc(F)c4)cc3)C2)cn1 (configuration not stated)	?	21µM*	0%	12µM*	-11
C[C@H]1CN=C(N(C)C)N1CCc1ccccc1	0%	3%	-4%	-4%	13
Cc1ccc(C(C)NC(=O)c2ccncc2)c(C)c1 (configuration not stated)	4%	?	-5%	?	14
COc1cc2c(cc1OC)-c1cc3ccc(OC)c(OC)c3c[n+]1CC2	14%	5.2µM*	25%	5.2µM*	21
Cc1cc(Oc2ccc(-c3nnc(-c4ccccc4)o3)cc2[N+](=O)[O-])ccc1Cl	10%	?	-1%	?	0
O=C(NCc1ccccn1)C1CCN(C(=O)c2cc3sccc3n2Cc2ccc(F)cc2)CC1	-20%	?	1%	23µM*	24
CCC(=O)[C@@]1(C)[C@H](C)C[C@H]2[C@@H]3CCC4=CC(=O)C=C[C@]4(C)[C@H]3[C@@H](O)C[C@@]21C	?	13µM*	?	16µM*	?
CSCCC(NC(=O)c1ccccc1Cl)C(=O)N1CC(C)OC(C)C1 (configuration not stated)	13%	3%	5%	3%	-11
CN(CC(=O)Nc1ccc(C#N)cc1)Cc1ccc(Cl)cc1	?	?	?	?	-10
COc1ccc([C@H]2/C=C\CN(S(=O)(=O)/C=C/c3ccccc3)[C@@H](C)C(=O)N2Cc2ccc(F)cc2)cc1	24%	?	0%	21µM*	12
CCOc1ccc2nc(N3CCC(C(=O)N4CCN(C(=O)c5ccco5)CC4)CC3)sc2c1	7%	?	8%	23µM*	1
Cn1c(SCc2nc(-c3ccc(Cl)cc3)no2)nnc1-c1ccco1	1%	-22%	1%	?	14
SMILES	HT1080 IDH1KD tx	TDP1 cell CPT	HT1080-NT tox	TDP1 cell noCPT	IL-1B inflam inh
CCOc1ccccc1NC(=O)CSc1ncc(S(=O)(=O)c2ccc(C)c(C)c2)c(N)n1	/	?	/	23µM*	/
Cc1ccccc1OCC(=O)Nc1ccc2c(c1)n(C)c(=O)n2C	-17%	?	0%	15µM*	-24
COc1ccc(Cn2c(SCc3cc(C)ccc3C)nc3cc(OC)c(OC)cc3c2=N)cc1	?	8.2µM*	?	7.3µM*	-96*
CC1(C(=O)Nc2ccc3c(c2)OCCO3)CN(S(C)(=O)=O)CC(=O)N1CCc1ccccc1 (configuration not stated)	-9%	5%	-7%	6%	-23
c1ccc(CNc2ccnc(-c3cccnc3)n2)cc1	/	-27%	/	-24%	/
O=Nc1c(-c2c(O)[nH]c3cc(Br)ccc23)[nH]c2ccccc12	8.2µM*	?	5.2µM*	15µM*	-106*
N=c1c(C(=O)NC2CCCC2)cc2c(=O)n3ccccc3nc2n1C1CCCCC1	12%	-10%	1%	-15%	26
O=C(N/N=C/c1cc(Br)cc(Br)c1O)c1cccc(N2CCCC2=O)c1	-22%	5.2µM*	-12%	1.5µM*	129
CCOC(=O)Cc1cc(=O)n2[nH]c(C)c(-c3ccc(Cl)cc3)c2n1	?	16µM*	?	11µM*	51
COc1ccc(C2=C(N3CCN(c4cccc(C)c4C)CC3)c3ccccc3C2=O)cc1	/	16µM*	/	?	/
CC(C)(C)n1cnc2cc(NC(=O)c3ccccc3)ccc21	3%	?	-1%	?	-26
COc1ccc(CN(C)C(=O)c2cccc(S(=O)(=O)N3CCCc4ccccc43)c2)c(OC)c1OC	-2%	18µM*	-1%	21µM*	-13
O=C(NCc1cccs1)c1cc(-c2ccccc2)nc2ccccc12	-1%	23µM*	-4%	21µM*	12
CCCCOc1ccc(CN(CCO)CCO)cc1[N+](=O)[O-]	-6%	18µM*	2%	-2%	-13
CCn1nnc2cc(C(=O)Nc3cccc(C(F)(F)F)c3)ccc21	/	-3%	/	-20%	/
CCn1cc(CNC(=O)c2cc(-c3ccc(C)cc3)nc3ccc(Br)cc23)c(C)n1	/	6.5µM*	/	13µM*	/
CC(C)CC(N)c1csc(Nc2ncccn2)n1 (configuration not stated)	?	9.2µM*	?	6.5µM*	-15
CN(C)C(CNc1ncccn1)c1ccccc1 (configuration not stated)	19%	-13%	26%	-20%	-3
CC(=O)NC1=CC(=O)c2nonc2C1=O	/	0.079µM*	/	?	/
COc1ccc(C(=O)N2CCC3(CCCN(C)C3)CC2)cc1	/	-6%	/	-11%	/
CCCCOC(=O)c1ccc(NC(=O)CSc2nc3c(c(=O)[nH]2)CCCC3)cc1	/	?	/	13µM*	/
Cc1cccc2c1-c1sc(C(=O)Nc3ccccc3C(N)=O)cc1CO2	/	-28%	/	?	/
